Results taken from PubChem BioAssay (Tox21).
Inconclusive results are not listed. The source made the active and inactive calls. Unless noted, calls come from the whole dose curve; as a rule, active = well fitted curve in the direction sought with a large enough effect in the repeat runs; inconclusive = weak or mixed curves; inactive = no such curve, though single readings can be large; an effect the other way counts as inactive or inconclusive.

Columns and labels:
[1] = molecular target: Thyrotropin receptor (Homo sapiens) (UniProt P16473); assay: qHTS assay to identify small molecule agonists of the thyroid stimulating hormone receptor (TSHR) signaling pathway (AID 1224843; calls by dose curve; note: nearly all actives have a fitted effect of over 45% in size)
Sequence of Thyrotropin receptor (Homo sapiens) (P16473 whole entry, looked up): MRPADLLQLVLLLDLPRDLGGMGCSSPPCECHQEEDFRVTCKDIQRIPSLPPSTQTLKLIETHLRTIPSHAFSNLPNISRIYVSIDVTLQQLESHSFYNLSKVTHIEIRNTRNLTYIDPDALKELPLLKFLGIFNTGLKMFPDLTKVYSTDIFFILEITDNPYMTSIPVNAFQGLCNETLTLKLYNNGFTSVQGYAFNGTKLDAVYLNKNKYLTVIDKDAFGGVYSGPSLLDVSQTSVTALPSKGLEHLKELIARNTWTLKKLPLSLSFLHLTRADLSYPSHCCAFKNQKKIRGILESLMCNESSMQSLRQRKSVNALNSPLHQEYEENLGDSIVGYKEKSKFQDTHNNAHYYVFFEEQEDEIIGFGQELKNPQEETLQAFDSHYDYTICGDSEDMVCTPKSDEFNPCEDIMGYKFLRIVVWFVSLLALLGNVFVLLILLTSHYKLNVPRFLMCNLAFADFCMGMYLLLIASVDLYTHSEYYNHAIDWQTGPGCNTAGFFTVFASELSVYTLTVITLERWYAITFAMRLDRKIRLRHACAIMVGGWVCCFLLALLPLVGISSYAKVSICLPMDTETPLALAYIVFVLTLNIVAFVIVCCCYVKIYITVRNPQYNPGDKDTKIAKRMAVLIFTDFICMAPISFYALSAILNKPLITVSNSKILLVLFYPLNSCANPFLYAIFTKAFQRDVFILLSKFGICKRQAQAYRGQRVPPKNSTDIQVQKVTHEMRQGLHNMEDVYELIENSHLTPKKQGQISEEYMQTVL
Outline: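 Cell line HEK293 with TSHR; density 800/well. Exposure 30 min RT. Readout HTRF cAMP (cAMP-d2/anti-cAMP-cryptate), 1 h RT before reading.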

[2] = qHTS assay to identify small molecule agonists of the hypoxia (HIF-1) signaling pathway - cell viability counter screen (AID 1224844; calls by dose curve; note: nearly all actives have a fitted effect of over 50% in size)
Outline: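 ME-180 HRE-bla cells, 2,000/well, 0.5% dialyzed FBS; 5 hr settle, 17 hr compound at 37C/5% CO2; CCF4-AM reporter read first, then CellTiter-Glo luminescence after 30 min RT.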

[3] = qHTS assay to identify small molecule agonists of H2AX (AID 1224845; active = well fitted activation curve with a large enough effect in the signal ratio in the repeat runs, not every such curve was filed as active; the % refers to the signal ratio)
Outline: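 Wild-type CHO-K1 cells plated overnight, then exposed 3 hr at 37C to compounds at 15 concentrations (0.76% DMSO). Lysed, then HTRF anti-pH2AX(S139)-cryptate/anti-H2AX-d2 detection after 24 hr at room temperature; emissions 665 and 620 nm.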

[4] = qHTS assay to identify small molecule agonists of the hypoxia (HIF-1) signaling pathway (AID 1224846; active = well fitted activation curve with a large enough effect in the signal ratio in the repeat runs, not every such curve was filed as active; the % refers to the signal ratio)
Outline: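 Cell line: CellSensor HRE-bla ME-180; 2,000 cells/well; 0.5% dialyzed FBS; 5 h preincubation; DMSO compound pin transfer; 17 h, 37C, 5% CO2; CCF4-AM added; bla FRET signal scored for activation.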

[5] = qHTS assay to identify small molecule agonists of H2AX - cell viability counter screen (AID 1224847; calls by dose curve; note: top concentration of the series differs between compounds; nearly all actives have a fitted effect of over 30% in size)
Outline: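 Quantitative HTS viability measurement: CHO-K1 wild-type cells in serum (10% FBS) medium, short 3 hr drug exposure at 37C with 0.76% DMSO, CellTiter-Glo luminescent detection.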

[6] = qHTS RealTime-Glo MT Cell Viability Assay in HepG2 cells - 24 hour (AID 1224867); note: nearly all actives have a fitted effect of over 50% in size
Outline: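 Tox21 10K library screened in qHTS format on HepG2 cells carrying RealTime-Glo reagents. Compounds were added after a 5 h preincubation, and the luminescent signal from continuous culture was measured repeatedly during 40 h treatment.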

[7] = qHTS RealTime-Glo MT Cell Viability Assay in HEK293 cells - 32 hour (AID 1224868); note: top concentration of the series differs between compounds; nearly all actives have a fitted effect of over 50% in size
Outline: (§1)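 Luminescence generated by NanoLuc from substrate produced by living HEK293 cells served as the viability signal. Each value reflects the reading at its stated time point during continuous 40 h compound exposure at 37 C.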

[8] = A CellTox Green Cytotoxicity Assay to monitor cytotoxicity in HEK293 cells - 0 hour (AID 1224869); note: nearly all actives have a fitted effect of over 50% in size
Outline: (§2)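 Nonlytic real-time cytotoxicity: HEK293 + CellTox Green reagent plated, 5 h preincubation, pintool compound addition (23 nL in DMSO), 37 C for 40 h, fluorescence measured at successive time points.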

[9] = qHTS RealTime-Glo MT Cell Viability Assay in HepG2 cells - 40 hour (AID 1224870); note: nearly all actives have a fitted effect of over 50% in size
Outline: (§3)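 HepG2 cells mixed with RealTime-Glo MT reagents (NanoLuc plus cell-permeant prosubstrate) were seeded at 600 cells/well, incubated 5 h at 37 C/5% CO2, then pinned with compounds in DMSO; nonlytic luminescence tracked viability during 40 h treatment.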

[10] = A CellTox Green Cytotoxicity Assay to monitor cytotoxicity in HEK293 cells - 40 hour (AID 1224871); note: nearly all actives have a fitted effect of over 45% in size
Outline: as §2

[11] = qHTS RealTime-Glo MT Cell Viability Assay in HEK293 cells - 16 hour (AID 1224872)
Outline: as §1

[12] = qHTS RealTime-Glo MT Cell Viability Assay in HepG2 cells - 8 hour (AID 1224873); note: nearly all actives have a fitted effect of over 55% in size
Outline: as §3

[13] = qHTS RealTime-Glo MT Cell Viability Assay in HEK293 cells - 40 hour (AID 1224874); conditions: RealTime-Glo luminescence; max response: hits give low values; note: nearly all actives have a fitted effect of over 50% in size
Outline: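 Cells were seeded together with NanoLuc luciferase and a prosubstrate that viable cells reduce to a luciferase substrate. After a 5 h incubation at 37 C/5% CO2, compounds were added and luminescence was measured repeatedly during 40 h of treatment.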

[14] = A CellTox Green Cytotoxicity Assay to monitor cytotoxicity in HEK293 cells - 24 hour (AID 1224875); note: series mostly up to about 77 µM; nearly all actives have a fitted effect of over 45% in size
Outline: as §2

[15] = qHTS assay to identify small molecule antagonists of the estrogen related receptor (ERR) signaling pathway from Tox21 library (AID 1224848); note: nearly all actives have a fitted effect of over 50% in size
Outline: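 Screening used an ERR reporter line supplied by NTP, exposed for 18 h at 37 C to library compounds delivered in DMSO. Signal was luciferase luminescence developed with ONE-Glo at room temperature for 30 min.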

[16] = qHTS assay to identify small molecule agonists of the estrogen related receptor (ERR) signaling pathway from Tox21 library (AID 1224849; calls by dose curve; note: nearly all actives have a fitted effect of over 15% in size)
Outline: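 ERR cells, 6 h pre-incubation 37 C/5% CO2; cpd in DMSO pinned; 18 h 37 C; ONE-Glo added, 30 min RT; luminescence read. Agonist mode, qHTS.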

[17] = qHTS assay to identify small molecule antagonists of the estrogen related receptor signaling pathway with the pleiotropic PPARgamma coactivator (PGC) from Tox21 10K library - cell viability counter screen (AID 1224840; active = well fitted cell-killing curve with a large enough effect in the repeat runs, not every such curve was filed as active; note: nearly all actives have a fitted effect of over 40% in size)
Outline: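 PGC/ERR cells, 2,000/well; 6 h pre-incubation 37 C/5% CO2; cpd in DMSO via pin tool; 17.5 h 37 C; CellTiter-Fluor, 30 min; fluorescence.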

[18] = qHTS assay to identify small molecule antagonists of the estrogen related receptor signaling pathway with the pleiotropic PPARgamma coactivator (PGC) from Tox21 10K library (AID 1224841; call rule not given here)
Outline: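 PGC/ERR cell line, 2,000 cells/well; 6 h pre-incubation 37 C/5% CO2; compounds (DMSO) pinned in; 18 h, 37 C; One-Glo, 30 min RT; luminescence.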

[19] = qHTS assay to identify small molecule agonists of the estrogen related receptor signaling pathway with the pleiotropic PPARgamma coactivator (PGC) from Tox21 10K library (AID 1224842); note: nearly all actives have a fitted effect of over 15% in size
Outline: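 PGC/ERR reporter cells (NTP line) were seeded 2,000 per well, rested 6 h at 37 C/5% CO2, then pin-dosed with compounds in DMSO for 18 h at 37 C; luciferase read by One-Glo luminescence after 30 min at room temperature.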
% is set by controls: 0 for no effect and ±100 for the full control effect.

C=C(C)C(=O)OC1CC(C)CC(C)(C)C1 (stereo not drawn)
inactive: outcome [1] | outcome [2] | outcome [3] | outcome [4] | Potency [5] | outcome [6] | Potency [7] | Potency [8] | outcome [9] | Potency [10] | Potency [11] | outcome [12] | max response [13] 3.29% | Potency [14]

O=S(=O)(O)c1cc(O)ccc1O
inactive: outcome [1] | outcome [2] | Potency [15] | outcome [16] | outcome [6] | Potency [7] | Potency [8] | outcome [9] | Potency [10] | Potency [11] | outcome [12] | max response [13] 9.53% | Potency [14]

Cc1oc(=O)oc1CN1CCN(c2cc3c(cc2F)c(=O)c(C(=O)O)c2n3C(C)S2)CC1 (stereo not drawn)
inactive: outcome [1] | outcome [2] | outcome [3] | outcome [4] | Potency [5] | outcome [6] | Potency [7] | Potency [8] | outcome [9] | Potency [10] | Potency [11] | max response [13] 5.9% | Potency [14]

OCCCCCCCl
inactive: outcome [17] | outcome [2] | outcome [3] | outcome [4] | outcome [6] | Potency [7] | Potency [8] | outcome [9] | Potency [10] | Potency [11] | outcome [12] | max response [13] -5.21% | Potency [14]

COc1ccc(NS(=O)(=O)c2ccc(N)cc2)nn1
inactive: Potency [18] | outcome [19] | outcome [1] | outcome [2] | outcome [3] | Potency [15] | outcome [16] | outcome [6] | Potency [7] | Potency [8] | outcome [9] | Potency [10] | Potency [11] | outcome [12] | max response [13] 3.44% | Potency [14]

OC(CCN1CCCCC1)(c1ccccc1)c1ccccc1
inactive: outcome [17] | outcome [2] | outcome [3] | outcome [6] | Potency [7] | Potency [8] | outcome [9] | Potency [10] | Potency [11] | outcome [12] | max response [13] -16.7% | Potency [14]

O=C(CN1CCN(Cc2ccc3c(c2)OCO3)CC1)N1c2ccccc2Sc2ccccc21
inactive: outcome [17] | outcome [2] | outcome [3] | outcome [4] | outcome [6] | Potency [8] | outcome [9] | Potency [10] | Potency [11] | outcome [12] | Potency [14]

CN[C@@H]1[C@H](O)[C@H](NC)[C@H]2O[C@@]3(O)C(=O)C[C@@H](C)O[C@H]3O[C@@H]2[C@H]1O
inactive: outcome [1] | outcome [2] | outcome [3] | outcome [4] | Potency [5] | outcome [6] | outcome [9] | Potency [10] | Potency [11] | outcome [12] | max response [13] -13.7% | Potency [14]

C=CCOCC(O)CCl (stereo not drawn)
inactive: outcome [17] | outcome [2] | outcome [3] | outcome [4] | outcome [6] | Potency [8] | outcome [9] | Potency [10] | Potency [11] | outcome [12] | max response [13] 0.946% | Potency [14]

O=C(c1ccc2c(c1)C(=O)OC2=O)c1ccc2c(c1)C(=O)OC2=O
inactive: outcome [17] | outcome [2] | outcome [3] | outcome [4] | outcome [6] | Potency [7] | Potency [8] | outcome [9] | Potency [10] | Potency [11] | outcome [12] | max response [13] -1.77% | Potency [14]

C=CCCCCCCCCCCC
inactive: activation [1] -0.0254% [at 8.39 µM] | activity change, negative = cytotoxicity [2] 2.72% [at 6.97 µM] | activation (H2AX phosphorylation) [3] -0.58% [at 14 µM] | activation [4] -0.397% [at 7.01 µM] | activity change, negative = cytotoxicity [5] 3.67% [at 14 µM] | activity change, negative = cytotoxicity [6] 0.824% [at 6.97 µM] | activity change, negative = cytotoxic [7] 7.22% [at 6.97 µM] | cytotoxicity [8] 3.23% [at 6.97 µM] | activity change, negative = cytotoxic [9] -0.414% [at 6.97 µM] | cytotoxicity increase [10] 0.236% [at 6.97 µM] | activity change, negative = cytotoxicity [11] 6.31% [at 6.97 µM] | viability change, negative = cytotoxic [12] 1.47% [at 6.97 µM] | max response [13] 6.19% | activity change [14] -0.54% [at 6.97 µM, hits give high values]

CCCCCCCCOC(C)=O
inactive: Potency [18] | outcome [19] | outcome [1] | outcome [2] | outcome [3] | outcome [4] | Potency [5] | Potency [15] | outcome [16] | outcome [6] | Potency [8] | outcome [9] | Potency [10] | Potency [11] | outcome [12] | max response [13] 7.81% | Potency [14]

CC(C)C(=O)c1ccccc1
inactive: outcome [19] | outcome [1] | outcome [2] | outcome [3] | outcome [4] | Potency [5] | Potency [15] | outcome [16] | outcome [6] | Potency [7] | Potency [8] | outcome [9] | Potency [10] | Potency [11] | outcome [12] | max response [13] -17.8% | Potency [14]

Cn1c(=O)c2c(ncn2CC2OCCO2)n(C)c1=O
inactive: Potency [18] | outcome [19] | outcome [2] | outcome [3] | outcome [4] | Potency [5] | Potency [15] | outcome [16] | outcome [6] | Potency [7] | Potency [8] | outcome [9] | Potency [10] | Potency [11] | outcome [12] | max response [13] 7.08% | Potency [14]

CC(C)CCO
inactive: outcome [17] | outcome [3] | Potency [5] | Potency [7] | outcome [9] | Potency [10] | Potency [11] | max response [13] 3.55% | Potency [14]
